This test can be described thus: growth inhibition of WT strain, primary screen, mitochondrial fusion inhibitor project, WT and mutant strains, chemical genetic (AID 1362). As to conditions: mitochondrial fusion phenotypic screen, at 10 µM.
[1] abbreviates: WT strain, growth inhibition, stronger effect = higher value.

Hit rate of the full screen: of about 190,000 compounds, about 4,000 (2.1%) were called active. Cut-off read from the data, not from the text of the source: active = inhibition above about 58%; inactive = the rest, inconclusive results apart; tested in S. cerevisiae. The entries come from a sample that favours actives as a whole.

One may read the inhibition as the drop in the measured response relative to a control, in per cent. `O=C(c1cccnc1)N(c1cc2sc(=O)oc2c2ccccc12)S(=O)(=O)c1ccccc1`: the inhibition runs as follows: under setting [1], 69% (active); (mutant strain inhibition) 25.4%.
Regarding `Cc1ccc2c(c1)C1CN(C)CCC1N2C(=S)Nc1ccc(OC(F)F)cc1` (stereo unspecified), the inhibition by setting is: under setting [1], 17.8% (inactive); (mutant strain inhibition) 8.65%.
The like results for `S=C(NN=C1CCN(Cc2ccccc2)CC1)NC1CCCCC1` were, in that order, 38.9% (inactive) and 25%.
Consider `CN1C2CCC1/C(=C\c1ccccc1Cl)C(=O)/C2=C\c1ccccc1Cl`, for which the inhibition is 60.7% (active) under setting [1] and 32.3% (mutant strain inhibition).
For the compound `COc1cc(SC#N)ccc1N=Cc1c(C)[nH]n(-c2ccc(C)cc2)c1=O`, the inhibition under setting [1] was 81.4% (active) and the inhibition (mutant strain inhibition) is 11.6%.
For `Cc1ccc(C2C3=C(Nc4[nH]n(-c5ccccc5)c(=O)c42)c2ccccc2C3=O)cc1` (stereo unspecified), the inhibition under setting [1] was -0.51% (inactive) and the inhibition (mutant strain inhibition) was -6.48%.
The like results for `Cc1ccc(Sc2cc(N3CCOCC3)nc(-c3ccccc3)n2)cc1` were, in that order, -0.33% (inactive) and 3.68%.
The like results for `COc1cc(Cl)c(C)cc1NC(=O)CSc1nnc(-c2ccco2)n1CC(C)C` were, in that order, 63.4% (active) and 39.5%.
For `CCOc1ccc(NC(=O)CCC(=O)n2nc(C)cc2C)cc1`, the inhibition reads like this: under setting [1], -6.72% (inactive); (mutant strain inhibition) -6.56%.
The like results for `COc1ccc(C(=O)Nc2ccc(N3CCC(C)CC3)cc2)cc1Br` were, in that order, -5.4% (inactive) and 7.51%.
Regarding `CCN1CCN(c2ccc(NC(=O)c3cnccn3)cc2)CC1`, the inhibition is 4.84% (inactive) under setting [1] and 4.5% (mutant strain inhibition).
The like results for `O=C(CC(O)(C(F)(F)F)C(F)(F)F)Nc1ccc(Cl)c(Cl)c1` were, in that order, 84.6% (inactive) and 85.2%.
The like results for `O=C(O)CSc1nccc2ccccc12` were, in that order, -2.02% (inactive) and -7.45%.
The like results for `CCNC(=S)N(CCc1c(C)[nH]c2ccc(C)cc12)Cc1ccco1` were, in that order, 22.5% (inactive) and -3.3%.
As to `CCc1cc(CNC(=O)CC2C(=O)NCCN2CC2CCCCC2)on1` (stereo unspecified), the inhibition reads like this: under setting [1], 8.17% (inactive); (mutant strain inhibition) -2.22%.
The like results for `CC(=O)c1ccc(NC(=O)C(C)NCc2ccc(Cl)cc2)cc1` (stereo unspecified) were, in that order, 26.3% (inactive) and -21.6%.
The like results for `CCC(=O)c1ccc(OCC(O)Cn2nc(C)c(C(C)=O)c2C)cc1` (stereo unspecified) were, in that order, -6.24% (inactive) and -0.7%.
Regarding `COc1ccccc1CNC(=O)C1Cc2ccccc2C(=O)O1` (stereo unspecified), the inhibition by setting is: under setting [1], -29.6% (inactive); (mutant strain inhibition) -2%.
In the case of `CC(C)C1Nc2c(C(=O)O)cccc2C(Nc2ccccc2C(=O)O)C1(C)C` (stereo unspecified), the inhibition is, setting by setting: under setting [1], -8.7% (inactive); (mutant strain inhibition) -3.34%.
The like results for `CCc1nnc(NS(=O)(=O)c2ccc(N=Cc3c(C)[nH]n(-c4ccc(C)cc4)c3=O)cc2)s1` were, in that order, 40.8% (inactive) and 28.3%.
For the compound `COc1cccc(NC(=S)N(CCc2c(C)[nH]c3ccccc23)Cc2ccco2)c1`, the inhibition runs as follows: under setting [1], 63.2% (active); (mutant strain inhibition) -12.2%.
The like results for `COCC(C)NCc1cc(Br)ccc1OC` (stereo unspecified) were, in that order, 7.52% (inactive) and 7.1%.
The like results for `O=S(=O)(O)c1nc2ccccc2n1Cc1ccc(Cl)cc1Cl` were, in that order, 18.7% (inactive) and 26%.
For `Cc1c(CN2CCC(CO)(CCOc3ccccc3)CC2)[nH]c2ccc(Cl)cc12`, the inhibition under setting [1] is 94.7% (active) and the inhibition (mutant strain inhibition) came out at 93.1%.
The like results for `COc1ccc(NC(=S)Nc2ccc(S(N)(=O)=O)cc2)c(C)c1` were, in that order, 13.8% (inactive) and 6.64%.
As for `CN(C)c1ccc(/C=N/NC(=O)C(O)c2ccc(Br)cc2)cc1` (stereo unspecified), the inhibition under setting [1] was -4.38% (inactive) and the inhibition (mutant strain inhibition) stood at 1.15%.
Take `CC(C)C(c1nnnn1C(C)(C)C)N1CCN(Cc2cccnc2)CC1` (stereo unspecified): the inhibition by setting is: under setting [1], -10.2% (inactive); (mutant strain inhibition) 0.92%.
The like results for `O=C1c2ccccc2NC(c2ccccc2O)N1NS(=O)(=O)c1ccccc1` (stereo unspecified) were, in that order, -6.26% (inactive) and -11.6%.
Turning to `CCCN(CC1COc2ccccc2O1)C(=S)Nc1ccc(C)cc1` (stereo unspecified), the inhibition by setting is: under setting [1], 65.7% (active); (mutant strain inhibition) 33.2%.
The like results for `CCN(CC)C(=O)Cn1cc(S(=O)(=O)CC(=O)NCc2ccc3c(c2)OCO3)c2ccccc21` were, in that order, -10.5% (inactive) and 4.73%.
Consider `CCc1ccccc1NC(=O)c1cccs1`, for which the inhibition under setting [1] is 2.87% (inactive) and the inhibition (mutant strain inhibition) is -2.72%.
As to `CCOC(=O)c1cc(-c2ccc(F)cc2)n(CC(=O)NCc2ccccn2)c1C`, the inhibition under setting [1] is -1.19% (inactive) and the inhibition (mutant strain inhibition) was 1.72%.
On to `COCCN(C(=O)c1ccco1)c1nnc(-c2ccc(OC)cc2)s1`, for which the inhibition runs as follows: under setting [1], -4.3% (inactive); (mutant strain inhibition) -8.85%.
The like results for `O=C(Oc1cccc(O)c1)C1CCCCC1` were, in that order, -7.96% (inactive) and 7.95%.
Turning to `CCCCCCCC1(C)NC(=O)N(CC(=O)Nc2cc(C)on2)C1=O` (stereo unspecified), the inhibition is, setting by setting: under setting [1], 3.19% (inactive); (mutant strain inhibition) -21%.
The like results for `Cc1cccc(NC(=S)Nc2ccc(Cl)c(Cl)c2)c1` were, in that order, 83% (active) and 83%.
The like results for `Cc1ccc(S(=O)(=O)/N=C(/Nc2ccc3[nH]c(=O)[nH]c3c2)c2ccccc2)cc1` were, in that order, -20.3% (inactive) and 0.61%.
Take `CSc1ccc(C(=O)C2CCCN(C(=O)c3ccc(C)nc3)C2)cc1` (stereo unspecified): the inhibition is, setting by setting: under setting [1], 0.28% (inactive); (mutant strain inhibition) -10.8%.
The like results for `Cc1cccc(C)c1NC(=O)Nc1ccccc1-n1ccnc1` were, in that order, 0.23% (inactive) and 6.61%.
The like results for `OCCC1CN(Cc2ccc3nsnc3c2)CCN1C1CCCC1` (stereo unspecified) were, in that order, 2.03% (inactive) and 2.69%.
With `CCCCCNC(=O)c1cccnc1SCC(=O)Nc1ccccc1OC`, the inhibition by setting is: under setting [1], -6.44% (inactive); (mutant strain inhibition) -24%.
The like results for `CCc1cc(-c2n[nH]c(=S)n2CC(C)C)cs1` were, in that order, 66.2% (active) and -0.18%.
Consider `COCCCNC(=S)N(Cc1ccccc1)Cc1ccc(F)cc1`, for which the inhibition was 31.2% (inactive) under setting [1] and 41.6% (mutant strain inhibition).

Source of the values: PubChem BioAssay AID1362 (SRMLSC, 2008).
